# Shown is part of a subset that was picked to be rich in hits.
# STK33 inh = inhibitors of human STK33 kinase; Q9BYT3; ADP-Glo luminescence, MBP substrate; inhibition, % at 12.5 µM; 0.44% of 27,000 active; AID 2322; in the data active means inhibition above about 20%; inconclusive means no clear call, values can overlap the other calls
# Target sequence (Q9BYT3 whole entry, looked up): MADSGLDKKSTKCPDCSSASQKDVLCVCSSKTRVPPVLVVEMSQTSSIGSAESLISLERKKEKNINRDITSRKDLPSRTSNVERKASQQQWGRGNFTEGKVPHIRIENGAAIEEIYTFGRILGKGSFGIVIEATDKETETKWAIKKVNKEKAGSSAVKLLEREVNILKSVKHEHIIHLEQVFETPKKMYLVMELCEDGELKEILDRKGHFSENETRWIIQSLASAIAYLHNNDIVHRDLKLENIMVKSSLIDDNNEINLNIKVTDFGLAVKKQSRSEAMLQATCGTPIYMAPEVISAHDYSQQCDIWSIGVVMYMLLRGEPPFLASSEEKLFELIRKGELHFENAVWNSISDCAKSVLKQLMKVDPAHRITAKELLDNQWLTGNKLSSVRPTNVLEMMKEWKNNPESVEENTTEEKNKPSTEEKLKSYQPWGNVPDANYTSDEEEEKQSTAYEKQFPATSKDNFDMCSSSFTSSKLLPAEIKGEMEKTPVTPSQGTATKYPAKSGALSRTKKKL
# NOMO-1 viab = STK33 inhibitor candidate reducing NOMO-1 cell viability. NOMO-1 AML viability, CellTiter-Glo luminescence, 72 h. inhibition, % (concentration not given with the values). 7.5% of 37,000 active; in the data active means inhibition above about 80%; inconclusive means no clear call, values can overlap the other calls
# PD-1 reversal = activators reversing PD-1 mediated T-cell inhibition; primary human CD4 T cells, PD-L1 beads, CellTiter-Glo 96 h; activation, % (concentration not given with the values); 29,000 tested, under 10 active; AID 2316; call rule not given here
# Numbers stand for hits; – = inactive; ? = inconclusive; · = not tested or not shown.
SMILES,STK33 inh,NOMO-1 viab,PD-1 reversal
C=C[C@H]1CN2CC[C@H]1C[C@@H]2[C@H](O)c1ccnc2ccccc12,–,–,·
C[C@]1(C(=O)O)CCC[C@]2(C)c3cc(O)ccc3CC[C@@H]12,–,·,·
Cn1c2c(c3ccccc31)CCNCC2,–,–,·
COc1cccc(CNCCc2c[nH]c3ccccc23)c1O,–,–,·
COc1cc(C)c(Oc2cc(C)cc(O)c2)c(O)c1,–,–,–
OC[C@H]1O[C@@H](Oc2c[nH]c3ccc(Br)c(Cl)c23)[C@H](O)[C@@H](O)[C@H]1O,–,–,–
COc1ccc2c3c1O[C@H]1[C@@H](O)CC=C4[C@@H](C2)N(C)CC[C@]431,–,–,·
COC1CC(OC2C(C)OC(OC3C(C)OC(OC4C(C)OC(O[C@H]5CC[C@@]6(C)C(=CC[C@]7(O)C6CC(OC(=O)c6ccccc6)[C@@]6(C)[C@]7(O)CC[C@@]6(O)C(C)=O)C5)CC4OC)CC3OC)CC2OC)OC(C)C1O (stereo partly specified),–,119.5,–
CCC1(CC)C(=O)C=CNC1=O,–,–,·
COc1ccc(C[C@H]2NC[C@H](O)[C@H]2OC(C)=O)cc1,–,120.0,·
CC[C@H]1C2C[C@H]3[C@@H]4N(C)c5ccccc5C45C[C@H](C2[C@H]5O)N3[C@@H]1O (stereo partly specified),–,–,·
CC(CO)NC(=O)C1C=C2c3cccc4[nH]cc(c34)CC2N(C)C1 (stereo unspecified),–,–,·
C[C@H](N)C(=O)N[C@@H](C)C(=O)N[C@@H](Cc1ccccc1)C(=O)CCl,–,114.4,·
O=c1c2ccccc2nc(CSc2ccccn2)n1-c1ccccc1Cl,–,–,–
CNC(C)[C@H](O)c1ccccc1 (stereo partly specified),–,–,·
CCOP(=S)(OCC)SCn1c(=O)oc2cc(Cl)ccc21,–,–,·
C[C@H](CO)N1C[C@H](C)[C@@H](CN(C)C(=O)Oc2cccc3ccccc23)OCc2cnnn2CCCC1=O,–,·,·
O=C1NC(=O)C(=C/C=C/c2ccccc2)C(=O)N1,·,112.6,–
COc1ccc(CC2c3cc(OC)c(OC)cc3CCN2C)cc1OC (stereo unspecified),–,–,–
COc1cc2c(cc1O)C1Cc3ccc(OC)c(O)c3CN1CC2 (stereo unspecified),–,117.1,–
O=C1c2ccccc2-c2cccc3cccc1c23,75.5,–,·
COc1ccc2c(c1)/C(=C/c1cnc[nH]1)C(=O)N2,79.1,98.2,–
c1ccc2c(c1)cc1ccc3cccc4ccc2c1c34,–,–,·
CN1CCc2cc(O)cc3c2[C@H]1Cc1ccc(O)c(O)c1-3,–,104.9,·
NC(N)=NC(N)=Nc1ccc(Cl)cc1,·,–,–
SMILES,STK33 inh,NOMO-1 viab,PD-1 reversal
C=CCC1(NCCc2ccccc2)CCCCC1,·,–,–
O=C1NC(=O)C(CCc2ccncc2)(CCc2ccncc2)C(=O)N1c1ccccc1F,–,–,–
Cn1c(=O)c2c(ncn2CCCl)n(C)c1=O,–,–,·
CCOC(=O)c1c(C)n(C2CCCCC2)c2ccc(O)cc12,·,–,–
CC(C)(C)C(=O)C(Oc1ccc(Cl)cc1)n1cncn1 (stereo unspecified),–,–,·
C/C=C/[C@@H]1[C@H]2C[C@@H](C)CC[C@@H]2C(C)=C[C@H]1C(=O)c1c(O)c(-c2ccc(O)cc2)c[nH]c1=O,–,–,–
COc1cc2c(cc1OC)-c1c(oc3c4c(ccc3c1=O)OC(C(C)C)C4)CO2 (stereo unspecified),–,–,·
COC[C@H]1OC(=O)c2coc3c2[C@@]1(C)C1=C(C3=O)C2CCC(=O)[C@@]2(C)C[C@H]1OC(C)=O (stereo partly specified),–,?,–
O=c1c2ccccc2[nH]c(=S)n1-c1ccc(Cl)c(Cl)c1,·,–,–
Nc1ccc(CCN2CCN(c3cccc(C(F)(F)F)c3)CC2)cc1,–,–,·
CC(C)(O)c1cc(O)c2c(c1)CCC1C(C)(C(=O)O)CCCC21C (stereo unspecified),–,–,–
COc1cc2c(cc1O)[C@@H]1Cc3ccc(OC)c(O)c3CN1CC2,–,108.1,·
COC(=O)[C@H]1O[C@@H]2C[C@H]3OC(n4cnc5c(N)ncnc54)[C@H](OC)[C@H]3O[C@@]2(O)[C@@H](O)[C@@H]1O (stereo partly specified),–,–,–
COc1cc2c(cc1O)C[C@H]1c3c(cc(O)c(OC)c3-2)CCN1C,–,–,·
Cc1ccc(OC(=O)N(C)C[C@@H]2OCc3cnnn3CCCC(=O)N([C@H](C)CO)C[C@H]2C)cc1,–,·,·
CCN1C[C@@]2(COC)C3[C@@H](OC)[C@H]4[C@@H]1[C@@]3(C1C[C@]3(O)[C@H](OC(=O)c5ccccc5)C1[C@]4(OC(C)=O)[C@@H](O)[C@H]3OC)[C@@H](OC)C[C@H]2O (stereo partly specified),–,–,–
O=C(Nc1ccc2c(C(F)(F)F)cc(=O)oc2c1)c1cc(Cl)cc(Cl)c1,·,121.7,–
C=C(C)C1Cc2c(ccc3c(=O)c4c(oc23)COc2cc(OC)c(OC)cc2-4)O1 (stereo unspecified),–,–,·
CCOC(=O)CN1C(=O)CC(C[C@@H](O)C2C[C@@H](C)C[C@H](C)C2=O)CC1=O (stereo partly specified),–,–,–
Cc1cc(O)cc2oc(=O)c3c(O)cc(O)cc3c12,74.1,–,–
C=C1CC[C@]2(O)[C@]3(C)C[C@@]4(O)O[C@@]2([C@@H]1O)[C@]1(O)[C@@]3(O)[C@H]([C@H](OO)c2ccc[nH]2)[C@](C)(C(C)C)[C@@]14C,–,–,–
COC(=O)[C@@]1(O)C[C@@H]2O[C@@]1(C)n1c3ccccc3c3c4c(c5c6ccccc6n2c5c31)C(=O)NC4,107.6,123.6,–
O=[N+]([O-])c1c(NCCO)ccc2nonc12,–,–,·
CCCN1CCc2cc(O)cc3c2[C@H]1Cc1ccc(O)c(O)c1-3,–,109.1,·
COC(=O)c1ccc(OP2(=O)COc3ccccc3OC2)cc1,·,–,–
SMILES,STK33 inh,NOMO-1 viab,PD-1 reversal
C=CCN1C(=O)/C(=C/c2cc(C)n(-c3ccccn3)c2C)C(=O)NC1=S,·,111.0,–
CO[C@H](C)C(O)(C(=O)OCC1=CCN2CC[C@H](O)[C@@H]12)C(C)C (stereo partly specified),–,–,·
COc1ccc2c(c1O)-c1c3c(cc4c1C(C2)N(C)CC4)OCO3 (stereo unspecified),–,·,·
CCc1nc2ccccc2c(=O)n1-c1ccccc1Cl,·,104.4,–
Clc1ccc(C2CC3CCC2N3)cn1 (stereo unspecified),–,–,–
CCC(C)C1NC(=O)C2CCCN2C(=O)C(CC(C)C)OC(=O)CCNC(=O)C(C)N(C)C(=O)C(C(C)C)N(C)C1=O (stereo unspecified),–,106.0,–
CC(O)CNCCNc1ccc([N+](=O)[O-])c2cccnc12 (stereo unspecified),–,–,–
C[C@H](CO)N1C[C@H](C)[C@@H](CN(C)C(=O)Oc2ccccc2)OCc2cnnn2CCCC1=O,–,·,·
CC[C@@]1(O)C(=O)OCc2c1cc1n(c2=O)-c2cc3ccccc3nc2C1,–,142.5,–
FC(F)(F)c1ccc2c(c1)N(CCCN1CCN(CCCl)CC1)c1ccccc1S2,–,98.7,–
CC1=C[C@H]2[C@]3(O)[C@H](C)[C@@H](O)[C@@]4(O)[C@H]([C@@H]3C=C(CO)C[C@]2(O)C1=O)C4(C)C,–,–,–
